Most compounds without a hit are left out; they make up all but 2% or so of the library.
MBD2 DNA inh – MBD2-methylated oligo binding inhibition; Q9UBB5; TR-FRET, MBD2 binding to methylated oligonucleotide; inhibition, % at 4.4 µM; 0.31% of 370,000 active; AID 686964; in the data active = inhibition above about 13%
LEDGF integ inh – blocks HIV-1 LEDGF/p75-dependent DNA integration; TR-FRET IN-LEDGF/p75 DNA integration, Eu/Cy5; inhibition, % at 3.7 µM; 0.64% of 370,000 active;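 active = inhibition above the screen-wide mean plus 3 SD, cut at about 13% in these data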;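 also: signal is the Cy5 over europium emission ratio at 671 and 618 nm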
UHRF1 MBD2 ctr – blocks human UHRF1 binding to methylated DNA. 0.75% of 370,000 active. AID 687016. inhibition, % at 4.4 µM. UHRF1 binding to methylated oligo, TR-FRET; in the data active = inhibition above about 21%;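 also: UHRF1 SRA domain binding a hemimethylated CpG hairpin DNA probe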
Rin1-Abl PPI inh – human Rin1-Abl interaction inhibition. AID 588664. 0.4% of 360,000 active. inhibition, % at 7.35 µM. P00519+Q13671. TR-FRET Rin1/Abl binding, biochemical; in the data active = inhibition above about 5%, passing the limit was not always enough
TCR-CD3 inh – blocks the human TCR-CD3 interaction | 0.37% of 360,000 active | TAMRA-labeled TCR probe fluorescence, biochemical | AID 651800 | inhibition, % at 9.4 µM; in the data active = inhibition above about 19%;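 also: recombinant mutant TCR 2C K166C tagged with TAMRA read by polarization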
IN multimer up – counter-screen for LEDGF/p75 integration inhibitors: HIV-1 integrase multimerization activators; activation, % at 7.7 µM; TR-FRET HIV-1 integrase multimerization, biochemical; 17% of 2,000 active; shares compounds with LEDGF integ inh; in the data active = activation above about 8.9%
TRFRET interf – optically interferes with TR-FRET readout in LEDGF counter-screen | shares compounds with LEDGF integ inh | 2,000 tested, under 10 active | inhibition, % at 7.7 µM | AID 1053135 | TR-FRET optical interference counterscreen, HIV-1 IN multimerization;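 active = inhibition above the mean over all tested compounds plus 3 SD, which no compound reached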
LEDGF integ conf – confirmation of HIV-1 LEDGF/p75-dependent integration inhibitors; shares compounds with LEDGF integ inh; TR-FRET LEDGF/p75-dependent HIV-1 integration, biochemical; inhibition, % at 3.7 µM; 36% of 2,000 active; AID 1053136; in the data active = inhibition above about 14%
A number is an active result; 0 = inactive; - = not tested or not shown.

SMILES | MBD2 DNA inh | LEDGF integ inh | UHRF1 MBD2 ctr | Rin1-Abl PPI inh | TCR-CD3 inh | IN multimer up | TRFRET interf | LEDGF integ conf
CC(C)(C)OC(=O)C[C@H]1C/C=C\C[C@@H](CC(=O)NCCO)C(=O)NC[C@@H](c2ccccc2)OC1=O | 0 | 75.5 | 0 | 0 | 0 | 0 | 0 | 0
C/C=C/COC(=O)c1[nH]c2c(c1C)C(=O)CC(c1ccco1)C2 (stereo not drawn) | 0 | 18.3 | 0 | 0 | 0 | 0 | 0 | 21.1
Cc1cc(O)c(N=Cc2cc3c(cc2[N+](=O)[O-])OCO3)cc1C | 0 | 18.8 | 0 | 0 | 0 | 0 | 0 | 0
N#C/C(=C\c1ccc([N+](=O)[O-])o1)C(=O)Nc1ccc(F)cc1 | 0 | 21 | 0 | 0 | 0 | 0 | 0 | 0
COc1cscc1C(N)=O | 0 | 0 | 0 | 0 | 0 | - | - | -
Cn1c(NC(=O)c2ccccc2)nc(Cc2ccccc2)c1-c1ccccc1 | 0 | 23 | 0 | - | - | 0 | 0 | 31
Cc1c(Br)cc(C(=O)O)c(C)c1C | 0 | 0 | 0 | 0 | 0 | - | - | -
Cc1nc(NC(=O)COC(=O)/C=C/c2ccco2)c(Cl)cc1Cl | 0 | 33 | 0 | 0 | 0 | 0 | 0 | 0
CCC(C(=O)O)N1C(=O)/C(=C/c2cccn2C)SC1=S (stereo not drawn) | 0 | 0 | 0 | 0 | 0 | - | - | -
C[C@H](CO)N1C[C@H](C)[C@@H](CN(C)C(=O)Nc2ccccc2)Oc2cc(Br)ccc2S1(=O)=O | 0 | 0 | 0 | 0 | 0 | - | - | -
Cc1noc(C)c1COc1ccccc1C(=O)N1CCN(S(=O)(=O)c2ccccc2Br)CC1 | 0 | 0 | 0 | 0 | 0 | - | - | -
COc1ccc(C)cc1S(=O)(=O)n1c([N+](=O)[O-])cnc1C | 0 | 0 | 0 | 0 | 0 | - | - | -
OCC[C@@H]1C[C@H](O)[C@@H](O)[C@@]2(OCCCc3cc(C(F)(F)F)ccc32)O1 | 0 | 0 | 0 | 0 | 0 | - | - | -
CN(C)c1cc(Cl)c2nonc2c1N | 0 | 26.3 | 0 | 0 | 0 | 0 | 0 | 0
Cc1ccc(S(=O)(=O)/N=C(/Nc2cccc(O)c2)c2ccccc2)cc1 | 0 | 37 | 0 | 0 | 0 | 0 | 0 | 0
O=C(O)Cc1ccc(N2N=C(c3ccccc3)CC2=O)cc1 | 0 | 26 | 0 | 0 | 0 | 0 | 0 | 0
COCCCn1c(=O)c2ccccc2n2c(=S)[nH]nc12 | 0 | 0 | 0 | 0 | 0 | - | - | -
Nc1nc2c(ncn2[C@@H]2O[C@H](C(=O)N[C@H](Cc3ccccc3)C(=O)NCCCc3ccccc3)[C@@H](O)[C@H]2O)c(=O)[nH]1 | 0 | 0 | 0 | - | 0 | - | - | -
Cc1ccc(N=Cc2cc3c(cc2O)OC(N)=C(C#N)C3c2ccccc2)cc1 (stereo not drawn) | 0 | 30 | 0 | 0 | 0 | 0 | 0 | 15
Cc1ccc(NC(=O)c2ccc(CSc3ccccn3)cc2)c(O)c1 | 0 | 82 | 0 | 0 | 0 | 0 | 0 | 0
CC(NC(=O)c1cccc(S(=O)(=O)N2CCN(Cc3ccccc3)CC2)c1)c1ccc(Br)cc1 (stereo not drawn) | 0 | 0 | 0 | 0 | 0 | - | - | -
CC(=O)N(/N=C1\Sc2ccccc2C1=O)c1cccc(C)c1 | 0 | 22 | 0 | 0 | 0 | 0 | 0 | 51
N#Cc1c(NC(=O)COC(=O)C2CC3C=CC2C3)oc(-c2ccccc2)c1-c1ccccc1 (stereo not drawn) | 0 | 17.6 | 0 | 0 | 0 | 0 | 0 | 0
C#Cc1ccc(NC(=O)C2(C)CCN2C(=O)C/C=C/c2ccccc2)cc1 (stereo not drawn) | 0 | 0 | 0 | 0 | 0 | - | - | -
CN1CCN(S(=O)(=O)c2ccc(NC(=O)c3ccc(F)cc3Cl)cc2)CC1 | 0 | 0 | 0 | 0 | 0 | - | - | -
SMILES | MBD2 DNA inh | LEDGF integ inh | UHRF1 MBD2 ctr | Rin1-Abl PPI inh | TCR-CD3 inh | IN multimer up | TRFRET interf | LEDGF integ conf
CC1(Oc2ccccc2-c2ccno2)CCN(Cc2csc3ccccc23)C1 (stereo not drawn) | 0 | 0 | 0 | 0 | 0 | - | - | -
CCc1nnc(N/N=C/c2ccccc2F)n1N | 0 | 58 | 0 | 0 | 0 | 0 | 0 | 0
O=c1[nH]c(CN2CCc3ccccc32)nc2scc(-c3cccs3)c12 | 0 | 18 | 0 | 0 | 0 | 0 | 0 | 0
O=C(O)c1ccc2c(c1)C1C=CCC1C(c1cc3c(cc1Br)OCO3)N2 (stereo not drawn) | 0 | 0 | 0 | 0 | 0 | - | - | -
CC(=O)C1=C(O)C(=O)N(CCc2c[nH]c3ccccc23)C1c1ccco1 (stereo not drawn) | 0 | 15 | 0 | 0 | 0 | 0 | 0 | 0
O=C(c1ccccc1)N1CCN(S(=O)(=O)c2ccccc2)CC1 | 0 | 44.2 | 0 | 0 | 0 | 0 | 0 | 0
O=C(/C=C(\Nc1ccc(Br)c(F)c1)c1ccccc1)c1ccccc1 | 0 | 0 | 0 | - | 0 | - | - | -
Cc1ccc(C)n1-c1sc2c(c1C(=O)O)CCCC2 | 0 | 25 | 46 | 0 | 0 | 0 | 0 | 25
O=C1C(N2CCOCC2)=C(n2nnc3ccccc32)C(=O)c2ccccc21 | 0 | 40.0 | 0 | 0 | 0 | 0 | 0 | 45.0
COc1ccc(Cn2c(NC(=O)c3ccccc3)nc(Cc3ccccc3)c2Cc2ccccc2)cc1 | 0 | 14 | 0 | - | - | 0 | 0 | 14
Nn1cnnc1N/N=C/c1ccc(Cl)c([N+](=O)[O-])c1 | 0 | 44.0 | 0 | 0 | 0 | 0 | 0 | 0
O=C1COc2ccc(S(=O)(=O)CCC(=O)N3CCN(c4cccc(Cl)c4)CC3)cc2N1 | 0 | 0 | 0 | 0 | 0 | - | - | -
CC1CCN(C(=O)CCNS(=O)(=O)c2ccc(Br)cc2)CC1 | 0 | 45 | 0 | 0 | 0 | 0 | 0 | 0
c1ccn2c(c1)nc1c2nc2ccccn21 | 0 | 14.0 | 0 | 0 | 0 | 0 | 0 | 0
O=c1c2c(-c3ccccc3)csc2ncn1/N=C/c1ccc(O)c([N+](=O)[O-])c1 | 0 | 0 | 0 | 0 | 0 | - | - | -
CC(C)(C)c1ccc(-c2nnc(SCC(=O)Nc3ccc(S(=O)(=O)Nc4nccs4)cc3)n2-c2ccc(Cl)cc2)cc1 | 0 | 0 | 0 | - | - | - | - | -
COc1ccc2ccccc2c1/C=N/Nc1cccc(C(=O)O)c1 | 0 | 0 | 0 | 0 | 0 | - | - | -
Clc1ccccc1-c1nn2c(-c3ccccn3)nnc2s1 | 0 | 0 | 0 | 0 | 0 | - | - | -
O=C(CC(O)c1ccccc1)Nc1ccccn1 (stereo not drawn) | 0 | 0 | 0 | 0 | 0 | - | - | -
CCCCOCCCNC(=O)C[C@H]1C[C@@]2(C(=O)OC)C(=C[C@H](C3CCCC3)O[C@@H]2C)N(Cc2ccc(Cl)cc2Cl)C1=O | 0 | 0 | 0 | - | - | - | - | -
CC1=CC(=O)C(Sc2ccc(C)cc2)=CC1=O | 0 | 17 | 0 | 0 | 0 | 0 | 0 | 0
O=c1oc(CCO)cc2ccc(Br)cc12 | 0 | 0 | 0 | 0 | 0 | - | - | -
Cc1cccc(NC(=O)CN2C(=O)N/C(=C\c3ccccc3OCc3ccc(C(=O)O)cc3)C2=O)c1 | 0 | 16.5 | 0 | 0 | 0 | 0 | 0 | 0
Nn1cnnc1N/N=C/c1ccccc1C(F)(F)F | 0 | 47 | 0 | 0 | 0 | 0 | 0 | 0
COc1ccc(Cl)cc1NC(=O)NNC(=O)C(=O)Nc1ccc(F)cc1 | 0 | 65 | 0 | 0 | 0 | 0 | 0 | 0

Screens deposited in PubChem by The Scripps Research Institute Molecular Screening Center.
